The source of these data is PubChem BioAssay (NCI).

Among the test systems are DU-145 prostate; K-562 leukemia; MALME-3M melanoma; MDA-MB-231 breast; RXF 393 renal; SF-268 CNS; SF-295 CNS; SF-539 CNS; UACC-257 melanoma; M14 melanoma; HCT-15 colon; HT29 colon; SNB-75 CNS; SNB-19 CNS; U251 CNS; PC-3 prostate; SK-MEL-5 melanoma; UACC-62 melanoma; LOX IMVI melanoma; SK-MEL-28 melanoma.
Holding throughout (assay): NCI-60 one-dose screen, 48 h (100 = growth as untreated, 0 = no growth, -100 = all killed)
Conditions in all cases: 10 µM unless noted

Molecules are shown by their SMILES. The panel holds about 83,000 compounds, 20% with a hit somewhere; the sample as a whole holds those more often.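 Cell lines were cultured in 96-well plates, exposed to a single compound concentration, and assessed for percent growth 48 hours later.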 Values without a mark were called inactive. The source made the active and inactive calls. How the source made its calls: active means growth percent below 10; inactive means the rest.

As to `O=C(NCCCl)Nc1ncccc1OCc1ccccc1`, the growth is 105% in the test on DU-145 prostate; 103% in the test on K-562 leukemia; 103% in the test with MALME-3M melanoma; 101% in the test on MDA-MB-231 breast; 108% with RXF 393 renal; 102% with SF-268 CNS. The growth with SF-295 CNS was 99.9%; in the test with SF-539 CNS, 106%; in the test with UACC-257 melanoma it was 107%; with M14 melanoma, 99.8%; with HCT-15 colon it was 95%; in the test on HT29 colon, 94.5%. Further, the growth with SNB-75 CNS is 103%; with SNB-19 CNS, 103%; in the test with U251 CNS it was 110%; with PC-3 prostate, 99%; with SK-MEL-5 melanoma it was 95.9%; with UACC-62 melanoma it was 92.5%. The growth in the test on LOX IMVI melanoma was 102%; in the test with SK-MEL-28 melanoma, 108%.
Take `CCNCCNc1cc(C2CCCCC2)c(C#N)c2nc3ccccc3n12`: the growth is 32.6% with DU-145 prostate; -38.8% (active) with K-562 leukemia; -72.4% (active) with MALME-3M melanoma; -48.7% (active) in the test with MDA-MB-231 breast; -81.1% (active) in the test with RXF 393 renal; 22.3% in the test on SF-268 CNS. Also, the growth was -53.5% (active) in the test with SF-295 CNS; -88.8% (active) with SF-539 CNS; -67.2% (active) with UACC-257 melanoma; -66% (active) in the test with M14 melanoma; 16.7% in the test with HCT-15 colon; -50% (active) in the test with HT29 colon. Further, the growth in the test with SNB-75 CNS was -26% (active); with SNB-19 CNS it was 42.9%; in the test on U251 CNS, -37.7% (active); with PC-3 prostate, 40.2%; in the test on SK-MEL-5 melanoma it was -55.1% (active); in the test with UACC-62 melanoma, -62% (active). In addition, the growth with LOX IMVI melanoma was -94.8% (active); in the test on SK-MEL-28 melanoma it was -73.1% (active).
Take `COC12C=C/C(=C(/C(=O)OCc3ccncc3)C(=O)CCCCCCCCC3(OC)C=C/C(=C(/C(=O)OCc4ccncc4)C(=O)CCCCCCCC1)O3)O2`: the growth in the test with DU-145 prostate is -60.7% (active); with K-562 leukemia, -4.08% (active); in the test on MALME-3M melanoma, -67.7% (active); in the test on MDA-MB-231 breast it was 1.77% (active); in the test on RXF 393 renal it was -82.7% (active); with SF-268 CNS, -28% (active). The growth is -23.8% (active) in the test with SF-295 CNS; -60.1% (active) in the test with SF-539 CNS; -29.6% (active) with UACC-257 melanoma; -24.4% (active) in the test on M14 melanoma; -57.7% (active) in the test on HCT-15 colon; 1.11% (active) with HT29 colon. In addition, the growth with SNB-75 CNS is -57.2% (active); in the test on SNB-19 CNS, 7.98% (active); in the test with U251 CNS, -50.1% (active); with PC-3 prostate it was -35% (active); in the test with SK-MEL-5 melanoma, -84.5% (active); in the test on UACC-62 melanoma, -63% (active). Further, the values for the growth in the test on LOX IMVI melanoma and in the test with SK-MEL-28 melanoma were -63.9% (active) and -61.1% (active), respectively.
Regarding `COc1ccc(-c2ccc(-c3ccc(C(=N)N)cc3)s2)cc1Cl`, the growth in the test on DU-145 prostate is -87.5% (active); with K-562 leukemia, -36.8% (active); with MALME-3M melanoma, 57.5%; in the test on MDA-MB-231 breast, -60.7% (active); with RXF 393 renal, 60.7%; in the test on SF-268 CNS it was 20%. The growth in the test on SF-295 CNS was -37.5% (active); with SF-539 CNS it was -59% (active); in the test with UACC-257 melanoma, 88.1%; in the test on M14 melanoma, 38.6%; with HCT-15 colon, -70.3% (active); in the test with HT29 colon, 0.572% (active). For the same molecule, the growth was 100% in the test with SNB-75 CNS; 24% in the test with SNB-19 CNS; -62.4% (active) with U251 CNS; -25% (active) with PC-3 prostate; 87.7% in the test with SK-MEL-5 melanoma; 88.3% in the test on UACC-62 melanoma. Besides, the growth was -76.7% (active) with LOX IMVI melanoma and 102% with SK-MEL-28 melanoma.
For `O=C(/C=C/c1cccc(Cl)c1)c1ccc(Nc2nc(Nc3ccc(F)cc3)nc(Nc3ccc(Cl)cc3)n2)cc1`, the growth in the test with DU-145 prostate is 162%; in the test with K-562 leukemia, 79.7%; in the test on MALME-3M melanoma it was 108%; with MDA-MB-231 breast, 110%; in the test on RXF 393 renal, -9.73% (active); in the test on SF-268 CNS, 163%. For the same molecule, the growth in the test with SF-295 CNS is 61.9%; in the test with SF-539 CNS, 142%; in the test with UACC-257 melanoma, 100%; with M14 melanoma, 94.9%; in the test on HCT-15 colon, 101%; in the test with HT29 colon it was 108%. Moreover, the growth was 95.7% in the test on SNB-75 CNS; 118% with SNB-19 CNS; 112% with U251 CNS; 98.8% with PC-3 prostate; 90.7% in the test on SK-MEL-5 melanoma; 108% with UACC-62 melanoma. Moreover, the growth in the test with LOX IMVI melanoma is 104%; with SK-MEL-28 melanoma, 112%.
On to `O=C(c1nn(-c2ccccc2)c2c1CC(NCc1ccc(F)cc1)CC2)N1CCCCC1` (stereo not given), for which the growth in the test on DU-145 prostate was 108%; with K-562 leukemia it was 91%; in the test with MALME-3M melanoma, 102%; with MDA-MB-231 breast, 110%; with RXF 393 renal, 107%; in the test on SF-268 CNS, 93%. For the same molecule, the growth was 102% with SF-295 CNS; 106% in the test on SF-539 CNS; 101% with UACC-257 melanoma; 95.3% in the test on M14 melanoma; 99.5% with HCT-15 colon; 101% in the test with HT29 colon. In addition, the growth with SNB-75 CNS is 84.5%; in the test with SNB-19 CNS it was 101%; in the test on U251 CNS, 95.7%; in the test with PC-3 prostate, 93.5%; in the test on SK-MEL-5 melanoma, 96%; with UACC-62 melanoma, 110%. Besides, the figures for the growth in the test on LOX IMVI melanoma and with SK-MEL-28 melanoma were 99.1% and 117%, respectively.
For `Cc1cc(S(=O)(=O)/N=C(\N)n2nc(C)c(C)c2C)c(SCc2ccccc2)cc1Cl`, the growth was 98.1% with DU-145 prostate; 30.9% in the test with K-562 leukemia; 94.1% with MALME-3M melanoma; 89.6% in the test with MDA-MB-231 breast; 72.9% with RXF 393 renal; 86.6% in the test on SF-268 CNS. The growth is 54.3% in the test on SF-295 CNS; 98.8% with SF-539 CNS; 73.4% in the test on UACC-257 melanoma; 74.6% with M14 melanoma; 56.6% in the test with HCT-15 colon; 63.7% in the test with HT29 colon. Further, the growth in the test with SNB-75 CNS is 79.4%; in the test with SNB-19 CNS it was 89.9%; with U251 CNS it was 60.8%; in the test with PC-3 prostate, 40.2%; in the test with SK-MEL-5 melanoma it was 94.7%; in the test with UACC-62 melanoma, 71.1%. Further, the growth was 66.9% in the test on LOX IMVI melanoma and 91.4% in the test on SK-MEL-28 melanoma.
